ClpP mod – qHTS Assay for Activators of ClpP | ATP-dependent Clp protease proteolytic subunit (Bacillus subtilis (strain 168)), P80244 | purified B. subtilis ClpP, FRET peptide cleavage, 20 min | Potency, µM (doses to about 57.5 µM) | actives 1.9% (n = 340,000); active = well fitted falling curve with a large enough effect; inconclusive = small, poorly fitted or top-dose-only effect; inactive = no such curve, though single readings can be large or run the other way; also: the source files actives as falling curves though it sought activators and does not explain the sign; nearly all actives have a fitted effect of over 65% in size
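Purified B. subtilis ClpP, 10 microg/mL final in Tris/HCl pH8 with KCl, BSA, glycerol and Tween-20, cleaved an Abz/nitrotyrosine-quenched decapeptide. Fluorescence (ex 320, em 430) was read at 0 and 20 min at room temperature. Delta was normalized to 5.8 microM ADEP and DMSO/no-enzyme controls.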
gsp ag – activates gsp, the McCune-Albright syndrome mutation; actives 0.13% (n = 340,000); Potency, µM (series often up to 76.9 µM), actives largely listed as activators; gsp mutant cells, cAMP HTRF, 30 min; active = well fitted activation curve with a large enough effect; inconclusive = small, poorly fitted or top-dose-only effect, or another doubt; inactive = no such curve, though single readings can be large or run the other way; cell line not stated here;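 also: phosphodiesterase inhibitor Ro 20-1724 added with compounds to block cAMP breakdown; nearly all actives have a fitted effect of over 60% in size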
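Cells in DMEM/10% FBS with G418 were pretreated with compounds in DMSO plus […] (300 uM stock) for 30 min at 37C. cAMP was measured by HTRF (cAMP-d2 plus anti-cAMP antibody-K) after 30 min at room temperature.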
RXFP1 antagonist – antagonists of human relaxin receptor RXFP1 | HEK293-RXFP1, relaxin-stimulated cAMP HTRF, 30 min; active compounds read low | Q9HBX9 | actives 0.59% (n = 350,000) | activity change, negative = inhibition, % at 57.5 µM | AID 1259400;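 active = activity change of -60% or lower, but not beyond a set lower limit; inconclusive = change between -60% and -40%, or beyond the set limit; inactive = change above -40%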
Target sequence (Q9HBX9 whole entry, looked up): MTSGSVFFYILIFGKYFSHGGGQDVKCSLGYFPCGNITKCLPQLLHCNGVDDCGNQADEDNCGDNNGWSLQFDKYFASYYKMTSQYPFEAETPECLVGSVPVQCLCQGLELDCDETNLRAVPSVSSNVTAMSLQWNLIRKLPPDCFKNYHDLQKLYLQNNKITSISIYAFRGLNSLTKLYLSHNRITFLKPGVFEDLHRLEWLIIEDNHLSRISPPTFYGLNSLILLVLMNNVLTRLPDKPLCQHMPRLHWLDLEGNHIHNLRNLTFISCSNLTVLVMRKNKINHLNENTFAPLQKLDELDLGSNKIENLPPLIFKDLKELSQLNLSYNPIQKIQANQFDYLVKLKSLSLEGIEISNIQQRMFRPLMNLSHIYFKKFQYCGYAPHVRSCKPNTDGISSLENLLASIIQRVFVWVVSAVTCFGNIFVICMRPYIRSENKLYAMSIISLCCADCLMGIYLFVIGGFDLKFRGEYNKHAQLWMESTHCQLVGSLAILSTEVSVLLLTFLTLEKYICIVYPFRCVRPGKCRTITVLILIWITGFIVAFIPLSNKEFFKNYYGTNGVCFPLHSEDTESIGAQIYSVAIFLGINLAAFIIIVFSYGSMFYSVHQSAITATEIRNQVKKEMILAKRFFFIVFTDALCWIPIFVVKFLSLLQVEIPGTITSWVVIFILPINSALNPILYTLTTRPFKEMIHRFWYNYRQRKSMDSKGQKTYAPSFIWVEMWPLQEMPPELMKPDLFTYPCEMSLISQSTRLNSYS
Akt phos inh – inhibitors of Akt phosphorylation | Neuro2A IGF-stimulated pAkt S473 HTRF, 20 min; active compounds read low | activity change, % for hits at 50 µM | actives 0.32% (n = 360,000); in the data active = activity change below about -80%; inconclusive = mostly about -51% to -80%
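Single-point screen (50 µM final compound) in Neuro2A cells stimulated 20 min with 6 nM IGF at 37 deg C. After lysis, Ser473-phosphorylated Akt read by HTRF (ex 330 nm, em 615/665 nm) as the 665/615 ratio.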
RXFP1 agonist – activates the human relaxin receptor RXFP1. Potency, µM (series often up to 57.5 µM), actives largely listed as activators. HEK293T-RXFP1 cAMP TR-FRET, 30 min; response scale: percent of porcine relaxin response, buffer zero. actives 0.3% (n = 370,000); active = well fitted activation curve with a large enough effect; inconclusive = small, poorly fitted or top-dose-only effect; also: nearly all actives have a fitted effect of over 60% in size
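HEK293 cells stably expressing RXFP1, treated 30 min at 37C with compounds plus PDE4 inhibitor Ro 20174; cAMP measured by HTRF TR-FRET. Normalized to buffer and 29 nM porcine relaxin; EC50 by Hill fit.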
gsp antagonist – gsp mutant antagonism; gsp-mutant cells, cAMP HTRF, 30 min; Potency, µM (titrated, usually from 76.9 µM), usual class: inhibitors; actives 0.4% (n = 340,000); AID 624288; calls by dose curve; cell line not stated here;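 also: intracellular cAMP measured with PDE inhibitor Ro 20-1724 present during compound exposure; nearly all actives have a fitted effect of over 65% in size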
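HTRF cAMP measurement after 30 min RT detection following 30 min, 37C compound treatment alongside […] (added as 300 uM solution) in G418-selected cells seeded at 2000/well and grown 16–24 h.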
A number is an active result; – = inactive; ? = inconclusive; · = no result shown; [ ] = remark or other dose. Sampled rows, rich in hits. Any-hit rate of the full collection: about 2.7%.

SMILES | ClpP mod | gsp ag | RXFP1 antagonist | Akt phos inh | RXFP1 agonist | gsp antagonist
CCc1nc2ccc(C(=O)NCC3CCCCC3)cn2c1N(C)Cc1ccc(OC)cc1 | – | · | · | – | · | ·
CCOC(=O)/C=C/C(=O)Nc1ccc(Oc2ccccc2)cc1 | – | –[15.4 µM] | -64.0 | – | – | –
Cc1ccc(S(=O)(=O)N(C)c2ccc(OCc3cccc(C)c3)cc2)cc1 | 22.4µM | – | – | – | – | –
COc1ccc(C(O)c2nc(-c3cc(F)cc(Cl)c3)cs2)cc1 (configuration not stated) | – | · | · | – | · | ·
CC1=NN(c2ccccc2)C(=O)C1N=Nc1ccc(C)cc1 (configuration not stated) | · | · | · | · | – | ·
CC(=O)c1c(C)[nH]c(C(=O)COc2cc(C)ccc2C(C)C)c1C | – | – | – | – | – | 11.2µM
Cc1ccc(-c2nc3nc(C)cc(N4CCN(c5cccc(C)c5)C(C)C4)n3n2)cc1 (configuration not stated) | – | · | · | · | – | ·
COc1ccc2cc(-c3nc4ccc(C(=O)O)cc4[nH]3)c(=O)oc2c1 | – | · | – | · | – | ·
COC(=O)c1cccc(NC(=O)Nc2ccc(Cl)c(Cl)c2)c1 | – | – | ? | – | – | 35.5µM
O=C1Nc2ccccc2/C1=C\C(=O)c1ccccc1 | – | ? | ? | – | – | –
Cc1c(-c2c(C#N)c(N)nc3c2CCCCCC3)cnn1C | 13µM | – | – | – | – | –
COc1ccccc1NC(=O)n1ncc2c(C)cccc21 | – | · | – | · | – | ·
Cc1ccc(-c2nc3ccccc3o2)cc1NC(=O)COc1ccccc1C | – | · | · | · | · | ·
COCCn1c(C)cc(C(=O)CN2C(=O)C(=O)N(CCC3=CCCCC3)C2=O)c1C | – | – | – | – | · | ·
COc1cc(C2Nc3ccccc3C(=O)N2c2ccc(Cl)cc2)c(Cl)cc1OCC(=O)O (configuration not stated) | 28µM | – | – | – | – | –
Cc1cc(C)nc(-n2nc(C)c3c2NC(=O)CC3c2cccc(O)c2)n1 (configuration not stated) | – | · | – | · | – | ·
O=C(NC1CCCCCC1)c1nc2ncccn2n1 | 28µM | – | · | – | – | –
O=C(c1ccc(S(=O)(=O)N2CCCCCC2)cc1)N1CCN(c2ccccn2)CC1 | – | – | – | – | – | –
Cc1ccc(-c2cc3nc(C)cc(NCc4ccco4)n3n2)cc1 | 28µM | – | – | – | – | –
COc1cccc(-c2nn(C)c3sc(C(=O)NCc4ccccn4)cc23)c1 | 28.2µM | – | – | – | – | –
CCOC(=O)[C@]12CCCC=C1N(Cc1ccccc1)C(=O)[C@H](CC(=O)N1CCC(c3ccccc3)CC1)C2 | – | · | · | – | · | ·
CCOCCCNC(=S)NCCCNc1nc2cc3c(cc2cc1C#N)OCO3 | 10µM | – | – | – | – | –
O=c1c2c3nc4ccccc4nc3n(CC3CCCO3)c2ncn1CCc1ccccc1 (configuration not stated) | 4.5µM | – | – | – | – | –
Cc1c(NC(=O)c2ccc(F)c(S(=O)(=O)N3CCOCC3)c2)c(=O)n(-c2ccccc2)n1C | – | – | – | -106% | – | –
CC1(C(=O)NS(=O)(=O)Cc2cccc(Cl)c2)CCN1C(=O)C1(c2ccc(Cl)cc2)CCC1 (configuration not stated) | – | · | · | – | · | ·
SMILES | ClpP mod | gsp ag | RXFP1 antagonist | Akt phos inh | RXFP1 agonist | gsp antagonist
Cc1ccc(S(=O)(=O)N2CCN(C(=O)CSc3nc4ccccc4c(=O)[nH]3)CC2)cc1 | – | – | – | -95% | ? | –
O=C(C1=C(O)C(=O)N(CCc2ccccc2)C1c1ccncc1)c1cc2ccccc2o1 (configuration not stated) | · | –[15.4 µM] | – | – | 14µM | –
CCC(C)S(=O)(=O)c1oc(-c2cccs2)nc1S(=O)(=O)c1ccccc1 (configuration not stated) | – | · | -78.8 | · | – | ·
O=C1c2ccccc2NC(c2cccc(Cl)c2)N1N=C1CCCCCC1 (configuration not stated) | 20µM | ? | – | – | – | –
COc1cc2c(cc1NS(=O)(=O)N1CCCC1)oc1ccccc12 | 25µM | – | – | – | – | –
COc1ccccc1CC(=O)Nc1cc2oc3ccccc3c2cc1OC | 32µM | – | – | – | – | –
CCCn1c(=O)[nH]c(=O)c2c1nc(-c1ccc(OC(F)F)c(OC)c1)n2CCOC | 25µM | – | – | – | – | –
CCc1ccc(CNC(=O)c2cnc3sc(N4CCCCC4)nn3c2=O)cc1 | ? | · | – | · | – | ·
CC(Oc1ccc2c3c(c(=O)oc2c1)CCCC3)C(=O)NCC(O)c1ccccc1 (configuration not stated) | – | – | – | · | – | –
Oc1ccc(-c2c(C3=CCCCC3)sc3ccccc23)cc1 | – | · | · | – | – | –
O=C(Cc1ccc(Br)cc1)NO | – | · | · | · | · | ·
CCCCN(Cc1cc2cc(OC)ccc2[nH]c1=O)C(=O)c1ccccn1 | 20µM | – | – | – | – | –[15.4 µM]
COc1ccc(CN2C(=O)c3ccccc3C2c2nnnn2C(C)C)cc1 (configuration not stated) | – | · | · | – | · | ·
O=C(CSc1ccc(Cl)cc1)c1ccco1 | – | – | – | -96.7% | – | –
CCc1ccc(-n2c(=O)c3ccc(C(=O)NCCc4ccccc4)cc3n(CC(N)=O)c2=O)cc1 | – | –[15.4 µM] | – | – | – | –
CC(C)Oc1ccc(/C=N/NC(=O)c2ccc(N(Cc3ccccc3)S(C)(=O)=O)cc2)cc1 | – | – | – | – | – | –
Cc1nc(-c2coc3c(CN(C)C)c(O)ccc3c2=O)cs1 | 32µM | – | – | – | – | –
CCn1c2ccccc2c2cc(/C=N/NC(=O)c3ccccc3C)ccc21 | 12.6µM | – | · | – | – | –
O=C(Cn1cnc2ccccc2c1=O)c1ccc2ccccc2c1 | 31.6µM | – | – | – | – | –
Cc1ccccc1Cn1c2ccccc2c2cnn(CC(=O)NCc3cccc(Cl)c3)c(=O)c21 | 22µM | · | – | · | – | ·
CCn1c(/C=N/n2cnnc2)nc2ccccc21 | 28.2µM | – | – | – | – | –
Cc1ccc2c(COC(=O)C3CC(=O)N(c4ccc5c(c4)OCCO5)C3)cc(=O)oc2c1 (configuration not stated) | – | –[15.4 µM] | – | – | · | –
COc1ccc(OCc2nnc(-c3ccccc3)o2)cc1 | – | · | – | · | – | ·
O=C(Nc1ccc(Cl)cc1)Nc1nnc(CSCc2ccccc2)s1 | 18µM | – | · | – | – | –
COc1ccc(-c2cc(C(F)(F)F)nc(SCCC(=O)Nc3c(C)cccc3C)n2)cc1 | – | · | · | · | – | ·
COc1ccc(N2CC(NC(=O)/C=C\c3ccc(OC)c(OC)c3)CC2=O)cc1 (configuration not stated) | 32µM | · | – | · | – | ·

Bioassay records deposited in PubChem BioAssay by National Center for Advancing Translational Sciences (NCATS).
